This note sets out measurements from PubChem BioAssay AID488852 (National Center for Advancing Translational Sciences (NCATS), 2010).

A number with no mark means an inactive call. Active and inactive are the calls of the source. Calls come from the whole dose curve; as a rule, active = well fitted curve in the direction sought with a large enough effect; inconclusive = small, poorly fitted or top-dose-only effect, or another doubt; inactive = no such curve, though single readings can be large or run the other way.

Lysosomal acid glucosylceramidase (Homo sapiens), sequence (P04062 whole entry N409S): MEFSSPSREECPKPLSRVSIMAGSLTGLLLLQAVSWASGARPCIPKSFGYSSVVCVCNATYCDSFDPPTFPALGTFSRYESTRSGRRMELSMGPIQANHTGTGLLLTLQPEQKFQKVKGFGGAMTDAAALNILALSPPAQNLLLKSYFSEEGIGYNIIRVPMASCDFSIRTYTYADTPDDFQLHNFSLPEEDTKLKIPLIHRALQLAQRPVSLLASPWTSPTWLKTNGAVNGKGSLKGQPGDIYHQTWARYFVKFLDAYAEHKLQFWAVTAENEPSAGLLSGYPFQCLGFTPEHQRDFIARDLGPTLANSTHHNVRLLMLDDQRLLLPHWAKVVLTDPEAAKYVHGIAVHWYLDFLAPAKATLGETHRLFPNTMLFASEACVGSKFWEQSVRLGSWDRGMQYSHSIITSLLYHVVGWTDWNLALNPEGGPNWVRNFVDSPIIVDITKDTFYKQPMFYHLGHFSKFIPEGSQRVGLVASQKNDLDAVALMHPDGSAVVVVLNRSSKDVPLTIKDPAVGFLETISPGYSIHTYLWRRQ

The target in the experiment is Lysosomal acid glucosylceramidase (Homo sapiens) (UniProt P04062). Put plainly: qHTS Assay for Inhibitors and Activators of N370S glucocerebrosidase as a Potential Chaperone Treatment of Gaucher Disease: Activity in N370S Spleen Homogenate Confirmation Using Alternate Substrate for Probe SAR. Conditions: N370S patient spleen homogenate, resorufin-glucoside fluorescence; series mostly up to 57.5 µM; activity change, negative = inhibition: at the top concentration. An excerpt:
NIH Chemical Genomics Center [NCGC] NIH Molecular Libraries Probe Production Centers Network [MLPCN] MLPCN Grant: MH086442-01 Assay Submitter (PI): Wei Zheng Glucocerebrosidase (GC) catalyzes the hydrolysis of beta-glucocerebroside to glucose and ceramide in lysosomes. Mutations in the glucocerebrosidase gene result in Gaucher disease, an autosomal recessive lysosomal storage disorder. Many of the mutations encountered in patients with Gaucher disease are missense alterations that may cause misfolding, decreased stability and/or mistrafficking of this lysosomal protein. […] These inhibitors include iminosugar analogs and three non-iminosugar inhibitors identified from a previous HTS of 62,000 compounds with the wild type recombinant enzyme. However, the enhancement of enzyme activity by the chaperone action of an enzyme inhibitor must be balanced against the direct inhibition of the enzyme. An enzyme activator could also function as a chaperone by binding to the enzyme and helping to correct its misfolding and mistrafficking. While activators for GC have not yet been identified, they may have better therapeutic potential than inhibitors. Therefore the discovery and development of chemical activators may provide a new strategy for the chaperone therapy. We have optimized a new assay using N370S mutant GC derived from the spleen of a Gaucher patient. […] In addition, the MLPCN compound library has expanded, which increases the chance of finding new and better probes. This confirmation assay tests for compound activity in spleen homogenate from a patient homozygous for the N370S mutation using an alternate resorufin-based substrate.
NCGC Assay Protocol Summary: This is a fluorogenic enzyme assay with resorufin-beta-D-glucopyranoside as the substrate and mutant N370S glucocerebrosidase from human spleen homogenate as the enzyme preparation. Upon the hydrolysis of this fluorogenic substrate, the resulting product, […] which can be detected by a standard fluorescence plate reader. Data were normalized to the controls for basal activity (without enzyme) and 100% activity (with enzyme). The AC50 values were determined from concentration-response data modeled with the standard Hill equation. Assay buffer: 50 mM citric acid (titrated with potassium phosphate to pH 5.0), 100 mM potassium chloride, 10 mM sodium chloride, 1 mM magnesium chloride, 0.01% Tween-20. 1536-well assay protocol: (1) Add 2 ul/well of spleen homogenate (27 ug final) (2) Add 23 nL compounds in DMSO solution. The final titration was 0.5 nM to 58 uM. (3) Add 2 ul of substrate (1 mM final) (4) Incubate at 37C for 40 min. (5) Add 2 ul stop solution (1M NaOH and 1M Glycine mixture, pH 10) (6) Detect the assay plate in a ViewLux plate reader (PerkinElmer) with Ex=365 nm and Em=440nm. Keywords: Glucocerebrosidase, beta-glucosidase, Gaucher Disease, pharmacological chaperone, chaperone therapy, high throughput screening, glucocerebrosidase inhibitor, MLSMR, MLSCN, NIH Roadmap, qHTS and NCGC
(In general: qHTS replaces the single test concentration by a dilution series.)
Take `CNC(=O)c1cnn2c(C)cc(C)nc12`: the “activity change, negative = inhibition” value is -0.211%. The same measure, in the same setting: the result for `Cc1cc(C)n2ncc(C(=O)NCc3ccco3)c2n1` reads 0.0344%; that for `Cc1cc(C)n2ncc(C(=O)N3CCCC3)c2n1`, -0.211%; that for `CCc1ccc(NC(=O)c2cnn3c(C)cc(C)nc23)cc1`, -0.211%. On the same count and under the same terms, the result for `Cc1cc(C)n2ncc(C(=O)Nc3ccc4c(c3)OCCO4)c2n1` reads 0.0219%; that for `Cc1cc(C)n2ncc(C(=O)NCc3ccccc3)c2n1`, -24.6%; that for `Cc1cc(C)n2ncc(C(=O)NC(C)C)c2n1`, -22.2%.

Regarding `COc1cc(NC(=O)c2cnn3c(C)cc(C)nc23)cc(OC)c1OC`, the “activity change, negative = inhibition” value is 0.0219%. The same measure, in the same setting: the same measure for `Cc1cc(C)n2ncc(C(=O)Nc3ccc4c(c3)CCC4)c2n1`: -0.211%; for `Cc1cc(C)n2ncc(C(=O)Nc3ccc4c(c3)OCO4)c2n1`: 0.0219%; for `CC(=O)Nc1ccccc1NC(=O)c1cnn2c(C)cc(C)nc12`: -23.8%. Turning to `Cc1cc(C)n2ncc(C(=O)Nc3ccncc3)c2n1`, the “activity change, negative = inhibition” value is 0.0344%.

As to `Cc1ccc(NC(=O)c2cnn3c(C)cc(C)nc23)cc1`, the “activity change, negative = inhibition” value is -0.21%.

`Cc1cccc(NC(=O)c2cnn3c(C)cc(C)nc23)c1`: the “activity change, negative = inhibition” value was -0.21%. Same read-out and setting: the result for `Cc1cc(C)n2ncc(C(=O)NC3CCCCC3)c2n1` reads -0.211%; that for `COc1ccc(NC(=O)c2cnn3c(C)cc(C)nc23)cc1Cl`, -14.1%; that for `CC(=O)c1cccc(NC(=O)c2cnn3c(C)cc(C)nc23)c1`, 17.3%. On the same count and under the same terms, the same measure for `Cc1cc(C)n2ncc(C(=O)NCC(C)C)c2n1`: -0.211%; for `Cc1cc(C)n2ncc(C(=O)Nc3ccc(Br)cc3)c2n1`: 16.8%. The same measure, in the same setting: the same measure for `Cc1cc(C)n2ncc(C(=O)Nc3ccccc3C)c2n1`: -15.4%; for `Cc1cc(C)n2ncc(C(=O)Nc3ccc(S(C)(=O)=O)cc3)c2n1`: 0.0344%; for `CC(=O)Nc1ccc(NC(=O)c2cnn3c(C)cc(C)nc23)cc1`: -24.9%. As to `Cc1cc(C)n2ncc(C(=O)Nc3ccc(C)c(C)c3)c2n1`, the “activity change, negative = inhibition” value was 0.0219%.

With `Cc1cc(C)n2ncc(C(=O)Nc3ccc(C#N)cc3)c2n1`, the “activity change, negative = inhibition” value is -24.2%. As to `Cc1cc(C)n2ncc(C(=O)Nc3cccc(C#N)c3)c2n1`, the “activity change, negative = inhibition” value was -0.211% [at 19 µM]. As for `Cc1cc(C)n2ncc(C(=O)NC3CCC(C(C)(C)C)CC3)c2n1` (configuration not stated), the outcome was inactive.

On to `COc1ccc(NC(=O)c2cnn3c(C)cc(C)nc23)cc1F`, for which the “activity change, negative = inhibition” value was 22.7%. The same measure, in the same setting: the result for `Cc1cc(C)n2ncc(C(=O)Nc3cccc(C(F)(F)F)c3)c2n1` reads 0.0219%.

Turning to `Cc1cc(C)n2ncc(C(=O)Nc3ccccc3)c2n1`, the “activity change, negative = inhibition” value was -18.7%. `COc1ccc(NC(=O)c2cnn3c(C)cc(C)nc23)cc1OC`: the “activity change, negative = inhibition” value is 0.0219%. Still for that read-out and setting: the result for `COc1ccc(NC(=O)c2cnn3c(C)cc(C)nc23)cc1` reads -0.21%; that for `O=C(Nc1cnn(Cc2ccc(F)cc2)c1)c1cnn2c(C(F)F)cc(-c3ccccc3)nc12`, 0.0344%.

For `CC(=O)c1ccc(NC(=O)c2cnn3c(C)cc(C)nc23)cc1`, the “activity change, negative = inhibition” value was 0.0219%. As to `Cc1cc(C)n2ncc(C(=O)Nc3ccc(C(C)(C)C)cc3)c2n1`, the “activity change, negative = inhibition” value was -0.21%. With `Cc1cc(C)n2ncc(C(=O)Nc3ccc(C(F)(F)F)cc3)c2n1`, the “activity change, negative = inhibition” value was 23.7%. Same read-out and setting: the result for `Cc1ccc(NC(=O)c2cnn3c(C)cc(C)nc23)c(C)c1` reads -0.21%. The same measure, in the same setting: the same measure for `C#Cc1ccc(NC(=O)c2cnn3c(C)cc(C)nc23)cc1`: 20.9%.
